PubChem BioAssay (Tox21)
Results filed as inconclusive are left out. Calls of active or inactive are those of the source. Unless noted, calls come from the whole dose curve; as a rule, active = well fitted curve in the direction sought with a large enough effect in the repeat runs; inconclusive = weak or mixed curves; inactive = no such curve, though single readings can be large; an effect the other way counts as inactive or inconclusive.

Assays:
[1] = qHTS assay for small molecules that induce genotoxicity in human embryonic kidney cells expressing luciferase-tagged ATAD5 (AID 651632); note: nearly all actives have a fitted effect of over 15% in size
Method in brief: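 HEK293T cells carrying luciferase-tagged ATAD5 were given compound or DMSO vehicle and incubated 16 hr at 37C, 5% CO2. Luciferase activity was read after 30 min at room temperature with Amplite; a rise signals genotoxic stress.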

[2] = qHTS assay for small molecule agonists of the p53 signaling pathway - cell viability (AID 651633; calls by dose curve;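 note: p53RE-bla HCT reporter cells with a stable beta-lactamase p53 reporter; series mostly up to about 83 µM; nearly all actives have a fitted effect of over 30% in size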)
Method in brief: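 Viability counter-read: CellTiter-Glo luminescence (30 min, room temperature) in the same p53RE-bla plates. These plates had been exposed to compounds for 16 h at 37 C.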

[3] = qHTS assay for small molecules that induce genotoxicity in human embryonic kidney cells expressing luciferase-tagged ATAD5 - cell viability (AID 651634; calls by dose curve; note: nearly all actives have a fitted effect of over 25% in size)
Method in brief: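 HEK293T cells carrying luciferase-tagged ATAD5, 2,000 cells/well, exposed to compound for 15.5 hr at 37C. Viability read as live-cell protease activity by CellTiter-Fluor fluorescence after 30 min at 37C.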

[4] = qHTS assay for small molecule disruptors of the mitochondrial membrane potential - cell viability (AID 720634; calls by dose curve;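 note: human HepG2 liver cancer cells; series mostly up to about 83 µM; nearly all actives have a fitted effect of over 20% in size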)
Method in brief: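 HepG2 cells, 2,000 per well, attached overnight, then treated 1 hr at 37 C, 5% CO2. Viability read as ATP by CellTiter-Glo luminescence after 30 min at room temperature. Read in the same wells as the m-MPI membrane-potential dye assay.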

[5] = qHTS assay for small molecule disruptors of the mitochondrial membrane potential (AID 720635)
Method in brief: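 Mitochondrial membrane potential tracked with Mito-MPS dye, red aggregates (ex 540/em 590 nm) against green monomers (ex 490/em 535 nm). Compound treatment 1 hr at 37C, dye 30 min in HepG2.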

[6] = qHTS assay to test for compound auto fluorescence at 590 nm (red) in HepG2 cells (AID 720674)
Method in brief: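 Red autofluorescence (Ex/Em 540/590 nm, Rose Bengal sodium equivalents) was measured in HepG2 cells, 2,000 per well in MEM plus 10% FBS, plated overnight at 37 C. Readings were taken 1 hr after adding 23 nL compound or DMSO, at 37 C and 5% CO2.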

[7] = qHTS assay to test for compound auto fluorescence at 535 nm (green) in HepG2 cells (AID 720675)
[8] = qHTS assay to test for compound auto fluorescence at 460 nm (blue) in HEK293 cells (AID 720678)
Method in brief: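 Blue read-out at excitation 405 nm and emission 460 nm follows overnight compound exposure of HEK293 cells at 37C in 5% CO2. Activity is given as auto fluorescence equivalency to triamterene.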

[9] = qHTS assay to test for compound auto fluorescence at 590 nm (red) in HEK293 cells (AID 720679)
Method in brief: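 Red channel, Ex/Em 540/590nm; signal expressed as equivalency to Rose Bengal sodium. HEK293, 2,000 cells/well, 10% dialyzed FBS; 23 nL compound pinned after 4-5 hr attachment; overnight 37C/5% CO2 before reading.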

[10] = qHTS assay to test for compound auto fluorescence at 460 nm (blue) in HEK293 cell free culture (AID 720681)
Method in brief: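 Blue fluorescence (Ex 405/Em 460 nm, triamterene-equivalent) was read immediately after pin transfer of compound or DMSO into medium (DMEM, 10% FBS) without cells.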

[11] = qHTS assay to test for compound auto fluorescence at 535 nm (green) in HEK293 cell free culture (AID 720682)
Method in brief: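 Intrinsic compound fluorescence is measured in culture medium containing 10% FBS, with excitation at 485 nm and detection at 535 nm, referenced to fluorescein.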

[12] = qHTS assay to test for compound auto fluorescence at 590 nm (red) in HEK293 cell free culture (AID 720683)
Method in brief: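 Red-channel autofluorescence of compounds in culture medium (DMEM, 10% FBS), no cells, measured at 540/590 nm. Rose Bengal sodium is the reference fluorophore for equivalence.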

[13] = qHTS assay to test for compound auto fluorescence at 590 nm (red) in HepG2 cell free culture (AID 720684)
Method in brief: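 Steps: dispense MEM/10% FBS medium, no cells; pin compound or DMSO vehicle; read red channel, Ex/Em 540/590 nm. Output given as Rose Bengal sodium equivalents.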

[14] = qHTS assay to test for compound auto fluorescence at 460 nm (blue) in HepG2 cell free culture (AID 720685)
Method in brief: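 Compound (23 nL) or DMSO pinned into cell-free MEM with 10% FBS; blue fluorescence read at 405/460 nm excitation/emission, expressed as auto-fluorescence equivalency to triamterene.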

[15] = qHTS assay to test for compound auto fluorescence at 535 nm (green) in HepG2 cell free culture (AID 720686)
[16] = qHTS assay to test for compound auto fluorescence at 460 nm (blue) in HepG2 cells (AID 720687)
Method in brief: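 Blue-channel autofluorescence (Ex/Em 405/460 nm, triamterene-equivalent) was measured after 1 hr compound exposure at 37 C, 5% CO2. Cells were HepG2, plated overnight at 37 C in MEM plus 10% FBS.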

[17] = biological target: Glucocorticoid receptor (Homo sapiens) (UniProt P04150); assay: qHTS assay to identify small molecule agonists of the glucocorticoid receptor (GR) signaling pathway (AID 720691; active = well fitted activation curve with a large enough effect in the signal ratio in the repeat runs, not every such curve was filed as active; the % refers to the signal ratio)
Chain of Glucocorticoid receptor (Homo sapiens) (P04150 whole entry, looked up): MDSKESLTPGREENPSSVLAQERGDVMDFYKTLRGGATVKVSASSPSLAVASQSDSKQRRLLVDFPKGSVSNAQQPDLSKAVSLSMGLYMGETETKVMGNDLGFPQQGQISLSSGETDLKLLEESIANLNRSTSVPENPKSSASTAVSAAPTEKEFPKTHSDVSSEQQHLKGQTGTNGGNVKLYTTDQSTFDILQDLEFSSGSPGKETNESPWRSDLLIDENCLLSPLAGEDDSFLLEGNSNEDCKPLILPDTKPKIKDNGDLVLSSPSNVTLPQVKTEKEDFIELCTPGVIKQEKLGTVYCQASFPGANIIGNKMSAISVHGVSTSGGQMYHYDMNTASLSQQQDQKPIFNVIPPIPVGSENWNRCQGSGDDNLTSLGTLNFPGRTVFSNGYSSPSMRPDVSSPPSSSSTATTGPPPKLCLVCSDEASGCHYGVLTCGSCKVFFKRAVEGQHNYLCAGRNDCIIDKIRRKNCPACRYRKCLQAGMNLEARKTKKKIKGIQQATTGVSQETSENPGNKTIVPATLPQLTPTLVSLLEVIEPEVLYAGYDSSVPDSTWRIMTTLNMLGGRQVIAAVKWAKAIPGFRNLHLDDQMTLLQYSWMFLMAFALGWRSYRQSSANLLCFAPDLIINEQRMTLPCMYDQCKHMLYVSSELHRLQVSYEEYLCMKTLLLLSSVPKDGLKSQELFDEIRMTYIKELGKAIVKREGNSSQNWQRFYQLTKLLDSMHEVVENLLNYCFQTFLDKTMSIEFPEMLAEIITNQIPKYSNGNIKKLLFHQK
Method in brief: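 GR-bla HeLa cells carrying a GRE-driven beta-lactamase reporter, exposed to compounds for 18 h at 37 C. Reporter activation read as fluorescence after 2 h with LiveBLAzer B/G FRET substrate at room temperature.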

[18] = biological target: Glucocorticoid receptor (Homo sapiens) (UniProt P04150); assay: qHTS assay to identify small molecule antagonists of the glucocorticoid receptor (GR) signaling pathway (AID 720692; active = well fitted inhibition curve with a large enough effect in the signal ratio in the repeat runs, not every such curve was filed as active; the % refers to the signal ratio)
Method in brief: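 GR-bla HeLa cells carrying a GRE-driven beta-lactamase reporter received compound after 4 h plating, then dexamethasone (5 nM final). After 18 h at 37C, the FRET substrate was loaded for 2 h at room temperature and fluorescence read.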

[19] = qHTS assay to test for compound auto fluorescence at 535 nm (green) in HEK293 cells (AID 720680)
% is set by controls: 0 for no effect and ±100 for the full control effect.

CC(C)(C)N(CCO)CCO
inactive: Potency [1] | Potency [2] | Potency [3] | Potency [4] | Potency [5] | outcome [6] | outcome [7] | Potency [8] | outcome [9] | Potency [10] | outcome [11] | outcome [12] | outcome [13] | Potency [14] | outcome [15] | Potency [16] | Potency [17] | Potency [18]

CCCCC=O
inactive: Potency [1] | Potency [2] | Potency [3] | Potency [4] | outcome [6] | outcome [7] | Potency [8] | outcome [9] | outcome [19] | Potency [10] | outcome [11] | outcome [12] | Potency [14] | outcome [15] | Potency [17] | Potency [18]

O=Cc1ccccc1[N+](=O)[O-]
inactive: Potency [1] | Potency [2] | Potency [3] | Potency [4] | outcome [6] | outcome [7] | Potency [8] | outcome [9] | outcome [19] | outcome [11] | outcome [12] | Potency [14] | outcome [15] | Potency [16] | Potency [17] | Potency [18]

NC(N)=NS(=O)(=O)c1ccc(N)cc1
inactive: Potency [1] | Potency [2] | Potency [3] | Potency [4] | fluorescence, relative to Rose Bengal [6] -0.133% [at 18.6 µM] | fluorescence, % of fluorescein control [7] 0.0157% [at 18.6 µM] | fluorescence, % of fluorescent control [9] 0.29% [at 18.6 µM] | fluorescence, % of fluorescein [19] 0.0406% [at 18.6 µM] | fluorescence, % of fluorescent control [10] -0.0354% [at 18.6 µM] | activity change [11] 0.0753% [at 18.6 µM] | fluorescence, % of fluorescent control [12] -0.0082% [at 18.6 µM] | fluorescence, % of Rose Bengal [13] 0.343% [at 18.6 µM] | fluorescence, % of fluorescent control [14] -0.0031% [at 18.6 µM] | fluorescence, % of fluorescein control [15] -0.0207% [at 18.6 µM] | fluorescence, % of fluorescent control [16] -0.0417% [at 18.6 µM] | Potency [17] | Potency [18]

CC(C)(O)Cc1ccccc1
inactive: Potency [1] | Potency [2] | Potency [3] | Potency [4] | Potency [5] | outcome [6] | outcome [7] | Potency [8] | outcome [9] | outcome [19] | Potency [10] | outcome [11] | outcome [12] | outcome [13] | Potency [14] | outcome [15] | Potency [16] | Potency [17] | Potency [18]

COc1cc(C)cc(O)c1
inactive: Potency [1] | Potency [2] | Potency [3] | Potency [4] | Potency [5] | outcome [6] | outcome [7] | Potency [8] | outcome [9] | outcome [19] | Potency [10] | outcome [11] | outcome [12] | Potency [14] | outcome [15] | Potency [16] | Potency [17]

NCCNC(=O)c1ccc(Cl)cn1
inactive: Potency [1] | Potency [2] | Potency [3] | Potency [4] | outcome [6] | outcome [7] | Potency [8] | outcome [9] | outcome [19] | Potency [10] | outcome [11] | outcome [12] | outcome [13] | Potency [14] | outcome [15] | Potency [16]

C1C2OC2C2C1C1CC2C2OC12 (centres undefined)
inactive: Potency [1] | Potency [2] | Potency [3] | Potency [4] | outcome [6] | outcome [7] | Potency [8] | outcome [9] | Potency [10] | outcome [11] | outcome [12] | outcome [13] | Potency [14] | outcome [15] | Potency [16] | Potency [17]

Cn1cnc2c(=O)[nH]c(N)nc21
inactive: Potency [1] | Potency [2] | Potency [3] | Potency [4] | outcome [6] | outcome [7] | Potency [8] | outcome [9] | outcome [19] | outcome [11] | outcome [12] | outcome [13] | Potency [14] | outcome [15] | Potency [16]

CC/C=C\C#N
inactive: Potency [1] | Potency [2] | Potency [3] | Potency [4] | outcome [6] | outcome [7] | Potency [8] | outcome [9] | outcome [19] | Potency [10] | outcome [11] | outcome [12] | outcome [13] | Potency [14] | outcome [15] | Potency [16] | Potency [17] | Potency [18]

C=CCOCC(O)CS(=O)(=O)O (centres undefined)
inactive: Potency [1] | Potency [2] | Potency [3] | Potency [4] | outcome [6] | outcome [7] | Potency [8] | outcome [9] | Potency [10] | outcome [11] | outcome [12] | outcome [13] | Potency [14] | outcome [15] | Potency [16]

CN(C)C(=O)Nc1ccccc1
inactive: Potency [1] | Potency [3] | Potency [4] | outcome [6] | outcome [7] | Potency [8] | outcome [9] | Potency [10] | outcome [11] | outcome [12] | outcome [13] | Potency [14] | outcome [15] | Potency [16]

CCCOc1ccccc1-c1nc2n[nH]nc2c(=O)[nH]1
inactive: Potency [1] | Potency [2] | Potency [3] | Potency [4] | outcome [6] | outcome [7] | outcome [9] | outcome [19] | outcome [11] | outcome [12] | outcome [13] | Potency [14] | outcome [15] | Potency [17] | Potency [18]

C#CC(O)C(CC)CCCC (centres undefined)
inactive: Potency [1] | Potency [2] | Potency [3] | outcome [6] | outcome [7] | Potency [8] | outcome [9] | outcome [19] | Potency [10] | outcome [11] | outcome [12] | Potency [14] | outcome [15] | Potency [16] | Potency [17]

COc1nc(C)nc(N)n1
inactive: Potency [1] | Potency [2] | Potency [3] | outcome [6] | outcome [7] | Potency [8] | outcome [9] | outcome [19] | Potency [10] | outcome [11] | outcome [12] | outcome [13] | Potency [14] | outcome [15] | Potency [16] | Potency [17] | Potency [18]

CCCC=O
inactive: Potency [2] | Potency [3] | Potency [4] | outcome [6] | outcome [7] | Potency [8] | outcome [9] | outcome [11] | outcome [12] | outcome [13] | Potency [14] | outcome [15] | Potency [16] | Potency [17] | Potency [18]
